From the supplement of paper PMC11732987, “Enantioselective OTUD7B fragment discovery through chemoproteomics screening and high-throughput optimisation” (Communications Chemistry, 2025)

What was measured:
Experiment in all cases: log2 ratio of Biotin-Ahx-Ub-VS probe labelling (fragment/DMSO); higher = less target engagement (more negative = stronger competition), active = hit call of the paper (q ≤ 0.05, log2 ratio ≤ -1)
Settings in all cases: compound concentration: 200 uM; treatment time: 3 h
USP19 = molecular target: T1, USP19 (UniProt O94966)
T1 sequence (whole entry): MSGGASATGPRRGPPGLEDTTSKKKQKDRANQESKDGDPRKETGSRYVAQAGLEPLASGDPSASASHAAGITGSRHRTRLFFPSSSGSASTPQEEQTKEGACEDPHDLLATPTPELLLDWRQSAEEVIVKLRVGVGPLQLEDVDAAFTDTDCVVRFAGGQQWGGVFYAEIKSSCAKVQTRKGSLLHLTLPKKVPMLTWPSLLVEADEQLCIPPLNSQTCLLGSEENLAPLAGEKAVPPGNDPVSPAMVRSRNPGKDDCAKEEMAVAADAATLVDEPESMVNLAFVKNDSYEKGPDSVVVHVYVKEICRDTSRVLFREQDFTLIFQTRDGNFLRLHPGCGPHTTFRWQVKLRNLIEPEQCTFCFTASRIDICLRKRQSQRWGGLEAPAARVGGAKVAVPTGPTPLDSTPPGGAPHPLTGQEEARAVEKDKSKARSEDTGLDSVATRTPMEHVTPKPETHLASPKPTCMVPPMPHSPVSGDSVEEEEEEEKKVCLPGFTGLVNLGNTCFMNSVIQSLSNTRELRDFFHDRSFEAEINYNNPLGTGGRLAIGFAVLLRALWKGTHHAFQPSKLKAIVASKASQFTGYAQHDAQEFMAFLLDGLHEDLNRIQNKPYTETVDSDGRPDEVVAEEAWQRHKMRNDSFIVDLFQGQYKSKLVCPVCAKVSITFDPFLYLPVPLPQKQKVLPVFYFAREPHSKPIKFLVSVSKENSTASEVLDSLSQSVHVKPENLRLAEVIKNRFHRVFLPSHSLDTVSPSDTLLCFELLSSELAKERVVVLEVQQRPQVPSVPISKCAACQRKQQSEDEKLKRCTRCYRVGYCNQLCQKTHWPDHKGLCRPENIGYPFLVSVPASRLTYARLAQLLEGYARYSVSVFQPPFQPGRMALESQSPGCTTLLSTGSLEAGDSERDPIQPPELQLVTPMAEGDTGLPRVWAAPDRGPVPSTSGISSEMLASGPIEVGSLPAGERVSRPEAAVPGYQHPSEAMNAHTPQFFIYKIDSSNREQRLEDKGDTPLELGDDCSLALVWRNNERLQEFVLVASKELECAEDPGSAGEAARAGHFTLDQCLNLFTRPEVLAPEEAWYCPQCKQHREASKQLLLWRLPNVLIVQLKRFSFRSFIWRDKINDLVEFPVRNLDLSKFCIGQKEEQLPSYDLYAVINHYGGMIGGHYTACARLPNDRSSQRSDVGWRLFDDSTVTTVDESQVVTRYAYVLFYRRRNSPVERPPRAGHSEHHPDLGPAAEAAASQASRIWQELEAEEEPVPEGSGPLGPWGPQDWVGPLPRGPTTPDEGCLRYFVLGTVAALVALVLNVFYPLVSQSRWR
Outline: (§1)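 HEK293T lysate, 495 µg per sample in Tris/CHAPS/IGEPAL buffer with protease inhibitors, was treated in triplicate with fragment at 200 µM or vehicle for 3 h and then with Biotin-Ahx-Ub-VS at 0.5 µM final for 1 h. Labelled DUBs were NeutrAvidin-enriched, digested with LysC and trypsin, and run by diaPASEF LC-MS/MS. Spectronaut label-free quantities were global-median-normalised, and values are average log2 fragment/vehicle ratios by unpaired t-test on proteins with ≥2 unique peptides.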

USP22 = molecular target: T2, USP22 (UniProt Q9UPT9)
T2 sequence (whole entry): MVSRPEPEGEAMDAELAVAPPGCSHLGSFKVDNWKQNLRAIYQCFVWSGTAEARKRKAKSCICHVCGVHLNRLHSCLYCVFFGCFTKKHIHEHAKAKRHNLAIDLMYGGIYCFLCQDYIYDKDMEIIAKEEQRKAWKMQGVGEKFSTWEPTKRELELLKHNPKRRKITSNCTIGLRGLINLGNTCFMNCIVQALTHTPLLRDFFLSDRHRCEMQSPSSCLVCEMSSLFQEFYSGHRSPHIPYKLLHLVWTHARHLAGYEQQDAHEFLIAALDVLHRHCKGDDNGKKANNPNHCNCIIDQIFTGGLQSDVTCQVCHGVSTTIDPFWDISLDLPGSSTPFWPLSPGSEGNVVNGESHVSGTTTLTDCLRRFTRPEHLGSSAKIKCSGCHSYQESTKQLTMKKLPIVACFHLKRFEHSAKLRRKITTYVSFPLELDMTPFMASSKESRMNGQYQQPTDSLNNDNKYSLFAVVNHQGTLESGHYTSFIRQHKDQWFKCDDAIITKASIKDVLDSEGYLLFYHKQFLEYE
Outline: as §1

USP24 = USP24 (UniProt Q9UPU5)
Sequence of USP24 (Q9UPU5 whole entry): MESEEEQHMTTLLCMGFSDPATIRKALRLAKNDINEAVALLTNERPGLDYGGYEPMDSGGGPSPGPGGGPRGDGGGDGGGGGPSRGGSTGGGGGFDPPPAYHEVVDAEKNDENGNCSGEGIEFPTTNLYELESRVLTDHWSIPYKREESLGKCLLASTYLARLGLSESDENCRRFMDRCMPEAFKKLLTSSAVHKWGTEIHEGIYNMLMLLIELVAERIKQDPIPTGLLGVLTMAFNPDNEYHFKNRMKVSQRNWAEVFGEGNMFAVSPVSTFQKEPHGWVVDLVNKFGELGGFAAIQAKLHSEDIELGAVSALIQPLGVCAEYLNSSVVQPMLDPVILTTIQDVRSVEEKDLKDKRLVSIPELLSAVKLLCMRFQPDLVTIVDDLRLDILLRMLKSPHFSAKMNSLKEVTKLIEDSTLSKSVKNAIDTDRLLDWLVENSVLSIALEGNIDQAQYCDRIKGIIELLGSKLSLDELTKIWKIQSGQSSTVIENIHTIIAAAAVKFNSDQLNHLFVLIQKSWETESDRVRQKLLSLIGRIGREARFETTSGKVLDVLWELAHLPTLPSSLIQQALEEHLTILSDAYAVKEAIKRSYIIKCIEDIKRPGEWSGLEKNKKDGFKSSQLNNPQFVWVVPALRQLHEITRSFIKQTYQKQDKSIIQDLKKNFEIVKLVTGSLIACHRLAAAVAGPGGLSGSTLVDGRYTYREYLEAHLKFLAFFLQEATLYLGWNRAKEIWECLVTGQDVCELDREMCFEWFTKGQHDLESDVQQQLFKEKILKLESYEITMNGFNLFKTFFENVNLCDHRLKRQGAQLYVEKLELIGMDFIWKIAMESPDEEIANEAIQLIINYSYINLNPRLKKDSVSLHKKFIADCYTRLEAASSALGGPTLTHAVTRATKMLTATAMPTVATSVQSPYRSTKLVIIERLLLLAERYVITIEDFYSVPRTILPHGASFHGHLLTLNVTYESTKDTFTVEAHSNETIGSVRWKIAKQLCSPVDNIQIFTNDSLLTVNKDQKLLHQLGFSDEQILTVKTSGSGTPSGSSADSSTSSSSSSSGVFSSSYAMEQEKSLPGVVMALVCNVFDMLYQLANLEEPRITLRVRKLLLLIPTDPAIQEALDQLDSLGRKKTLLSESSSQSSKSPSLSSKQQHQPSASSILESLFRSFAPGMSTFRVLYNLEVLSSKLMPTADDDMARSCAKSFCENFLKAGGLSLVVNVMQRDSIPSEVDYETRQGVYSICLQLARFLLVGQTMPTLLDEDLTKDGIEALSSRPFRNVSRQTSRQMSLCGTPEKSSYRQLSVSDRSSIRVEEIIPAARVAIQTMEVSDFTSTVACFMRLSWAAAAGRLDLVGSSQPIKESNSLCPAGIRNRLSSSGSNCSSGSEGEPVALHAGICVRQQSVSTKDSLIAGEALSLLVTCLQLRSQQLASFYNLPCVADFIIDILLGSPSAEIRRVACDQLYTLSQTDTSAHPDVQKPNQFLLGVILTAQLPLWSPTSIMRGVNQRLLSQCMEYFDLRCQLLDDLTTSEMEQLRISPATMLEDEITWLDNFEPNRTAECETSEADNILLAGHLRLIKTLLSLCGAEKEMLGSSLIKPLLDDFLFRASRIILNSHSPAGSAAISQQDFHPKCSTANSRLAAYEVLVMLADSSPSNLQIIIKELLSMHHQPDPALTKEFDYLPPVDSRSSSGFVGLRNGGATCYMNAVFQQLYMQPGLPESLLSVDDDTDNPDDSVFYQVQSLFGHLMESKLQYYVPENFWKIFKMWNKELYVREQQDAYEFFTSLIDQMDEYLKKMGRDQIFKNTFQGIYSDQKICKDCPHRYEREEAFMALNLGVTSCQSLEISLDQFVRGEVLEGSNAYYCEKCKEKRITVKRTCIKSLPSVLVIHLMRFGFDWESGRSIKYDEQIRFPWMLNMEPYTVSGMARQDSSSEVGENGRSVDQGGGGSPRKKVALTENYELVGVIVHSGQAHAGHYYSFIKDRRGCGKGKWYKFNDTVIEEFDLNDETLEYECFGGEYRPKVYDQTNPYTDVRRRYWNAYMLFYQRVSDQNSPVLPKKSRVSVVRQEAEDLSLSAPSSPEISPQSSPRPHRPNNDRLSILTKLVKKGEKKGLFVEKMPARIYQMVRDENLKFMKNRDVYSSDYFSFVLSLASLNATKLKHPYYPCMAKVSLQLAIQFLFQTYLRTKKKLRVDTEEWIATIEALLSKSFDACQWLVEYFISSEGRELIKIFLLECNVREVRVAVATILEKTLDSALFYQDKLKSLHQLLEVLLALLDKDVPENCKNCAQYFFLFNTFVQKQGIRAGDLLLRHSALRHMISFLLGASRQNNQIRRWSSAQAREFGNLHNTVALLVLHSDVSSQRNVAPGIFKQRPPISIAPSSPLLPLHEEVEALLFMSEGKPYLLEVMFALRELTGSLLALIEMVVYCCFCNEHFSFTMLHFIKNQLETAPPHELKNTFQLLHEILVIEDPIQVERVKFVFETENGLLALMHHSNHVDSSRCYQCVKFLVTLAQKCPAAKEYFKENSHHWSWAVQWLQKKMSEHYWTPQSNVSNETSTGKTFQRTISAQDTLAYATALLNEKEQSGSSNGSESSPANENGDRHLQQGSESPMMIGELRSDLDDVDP
Outline: as §1

USP25 = molecular target: T3, USP25 (UniProt Q9UHP3)
T3 sequence (whole entry): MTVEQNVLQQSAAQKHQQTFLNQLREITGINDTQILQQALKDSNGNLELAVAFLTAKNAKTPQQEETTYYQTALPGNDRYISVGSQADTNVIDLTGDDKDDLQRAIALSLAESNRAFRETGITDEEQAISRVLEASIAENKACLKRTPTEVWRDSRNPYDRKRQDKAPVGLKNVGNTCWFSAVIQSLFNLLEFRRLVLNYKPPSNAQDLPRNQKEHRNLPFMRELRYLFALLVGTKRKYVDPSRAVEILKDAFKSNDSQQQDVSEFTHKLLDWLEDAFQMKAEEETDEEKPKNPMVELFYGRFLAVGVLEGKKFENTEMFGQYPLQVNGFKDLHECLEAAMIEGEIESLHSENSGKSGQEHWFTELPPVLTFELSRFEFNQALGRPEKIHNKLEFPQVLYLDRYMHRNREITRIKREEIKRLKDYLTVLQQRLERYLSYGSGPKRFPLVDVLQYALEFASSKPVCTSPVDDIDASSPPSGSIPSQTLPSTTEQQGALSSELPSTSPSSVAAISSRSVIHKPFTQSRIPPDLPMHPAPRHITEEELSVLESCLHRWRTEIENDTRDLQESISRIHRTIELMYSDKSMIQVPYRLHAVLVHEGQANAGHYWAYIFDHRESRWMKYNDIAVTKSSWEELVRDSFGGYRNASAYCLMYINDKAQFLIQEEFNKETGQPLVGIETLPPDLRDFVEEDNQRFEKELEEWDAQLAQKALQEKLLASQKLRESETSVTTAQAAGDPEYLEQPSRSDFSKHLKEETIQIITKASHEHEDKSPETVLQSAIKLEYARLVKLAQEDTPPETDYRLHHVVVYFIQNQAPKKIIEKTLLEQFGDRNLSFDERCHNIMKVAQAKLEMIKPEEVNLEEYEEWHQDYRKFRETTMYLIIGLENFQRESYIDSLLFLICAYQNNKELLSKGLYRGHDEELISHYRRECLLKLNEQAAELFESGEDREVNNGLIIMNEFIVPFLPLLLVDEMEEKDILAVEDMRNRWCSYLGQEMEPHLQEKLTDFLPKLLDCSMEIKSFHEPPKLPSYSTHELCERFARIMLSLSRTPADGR
Outline: as §1

USP28 = molecular target: T4, USP28 (UniProt Q96RU2)
T4 sequence (whole entry): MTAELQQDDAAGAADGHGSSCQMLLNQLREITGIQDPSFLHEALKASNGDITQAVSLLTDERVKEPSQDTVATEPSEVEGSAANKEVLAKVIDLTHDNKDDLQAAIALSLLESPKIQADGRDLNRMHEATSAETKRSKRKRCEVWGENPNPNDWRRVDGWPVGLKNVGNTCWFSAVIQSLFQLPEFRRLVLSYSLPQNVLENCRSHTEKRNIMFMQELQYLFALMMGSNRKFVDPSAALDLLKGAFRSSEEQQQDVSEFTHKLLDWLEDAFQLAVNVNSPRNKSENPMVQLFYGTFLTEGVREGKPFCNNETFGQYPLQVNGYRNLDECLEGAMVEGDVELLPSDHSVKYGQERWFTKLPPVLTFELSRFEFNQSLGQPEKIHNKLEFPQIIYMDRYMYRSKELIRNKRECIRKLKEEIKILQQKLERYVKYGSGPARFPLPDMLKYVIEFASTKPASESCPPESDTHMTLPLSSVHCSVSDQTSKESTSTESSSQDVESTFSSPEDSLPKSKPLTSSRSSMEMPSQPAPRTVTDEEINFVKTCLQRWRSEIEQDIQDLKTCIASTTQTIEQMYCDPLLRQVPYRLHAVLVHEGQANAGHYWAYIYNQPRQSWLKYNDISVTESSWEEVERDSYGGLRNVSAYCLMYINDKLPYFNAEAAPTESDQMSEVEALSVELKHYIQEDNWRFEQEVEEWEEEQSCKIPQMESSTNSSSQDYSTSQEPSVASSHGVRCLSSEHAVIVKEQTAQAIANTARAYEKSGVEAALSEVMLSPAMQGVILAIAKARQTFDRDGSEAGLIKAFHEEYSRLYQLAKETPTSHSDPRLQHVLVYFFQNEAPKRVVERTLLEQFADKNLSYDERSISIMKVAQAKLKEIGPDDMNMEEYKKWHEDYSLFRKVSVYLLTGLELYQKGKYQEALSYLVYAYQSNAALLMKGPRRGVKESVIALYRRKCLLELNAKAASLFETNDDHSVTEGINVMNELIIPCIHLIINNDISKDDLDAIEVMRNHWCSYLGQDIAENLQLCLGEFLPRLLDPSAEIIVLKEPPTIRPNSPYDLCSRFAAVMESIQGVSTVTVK
Outline: as §1

Measured: log2 ratio of Biotin-Ahx-Ub-VS probe labelling

COc1ccc(CN(C)C(=O)CCl)cc1
inactive: USP19 -0.211 | USP22 -0.227 | USP24 -0.564 | USP25 -0.245 | USP28 -0.499
